Experimental data published in PubChem BioAssay AID588458 (Sanford-Burnham Center for Chemical Genomics, 2011).
About 3,000 (0.83%) of roughly 360,000 compounds were called active. Cut-off read from the data, not from the text of the source: active = inhibition above about 50%; inactive = the rest. The entries come from a sample that favours actives as a whole.

molecular target: DNA (cytosine-5)-methyltransferase 1 (Homo sapiens) (UniProt P26358); experiment: human DNMT1 methyltransferase inhibitors, primary screen, biochemical, molecular beacon, fluorescence, HinP1I cleavage, uHTS (AID 588458); settings: at 10 µM, active compounds read high
Sequence (P26358 504-1616 limits assumed): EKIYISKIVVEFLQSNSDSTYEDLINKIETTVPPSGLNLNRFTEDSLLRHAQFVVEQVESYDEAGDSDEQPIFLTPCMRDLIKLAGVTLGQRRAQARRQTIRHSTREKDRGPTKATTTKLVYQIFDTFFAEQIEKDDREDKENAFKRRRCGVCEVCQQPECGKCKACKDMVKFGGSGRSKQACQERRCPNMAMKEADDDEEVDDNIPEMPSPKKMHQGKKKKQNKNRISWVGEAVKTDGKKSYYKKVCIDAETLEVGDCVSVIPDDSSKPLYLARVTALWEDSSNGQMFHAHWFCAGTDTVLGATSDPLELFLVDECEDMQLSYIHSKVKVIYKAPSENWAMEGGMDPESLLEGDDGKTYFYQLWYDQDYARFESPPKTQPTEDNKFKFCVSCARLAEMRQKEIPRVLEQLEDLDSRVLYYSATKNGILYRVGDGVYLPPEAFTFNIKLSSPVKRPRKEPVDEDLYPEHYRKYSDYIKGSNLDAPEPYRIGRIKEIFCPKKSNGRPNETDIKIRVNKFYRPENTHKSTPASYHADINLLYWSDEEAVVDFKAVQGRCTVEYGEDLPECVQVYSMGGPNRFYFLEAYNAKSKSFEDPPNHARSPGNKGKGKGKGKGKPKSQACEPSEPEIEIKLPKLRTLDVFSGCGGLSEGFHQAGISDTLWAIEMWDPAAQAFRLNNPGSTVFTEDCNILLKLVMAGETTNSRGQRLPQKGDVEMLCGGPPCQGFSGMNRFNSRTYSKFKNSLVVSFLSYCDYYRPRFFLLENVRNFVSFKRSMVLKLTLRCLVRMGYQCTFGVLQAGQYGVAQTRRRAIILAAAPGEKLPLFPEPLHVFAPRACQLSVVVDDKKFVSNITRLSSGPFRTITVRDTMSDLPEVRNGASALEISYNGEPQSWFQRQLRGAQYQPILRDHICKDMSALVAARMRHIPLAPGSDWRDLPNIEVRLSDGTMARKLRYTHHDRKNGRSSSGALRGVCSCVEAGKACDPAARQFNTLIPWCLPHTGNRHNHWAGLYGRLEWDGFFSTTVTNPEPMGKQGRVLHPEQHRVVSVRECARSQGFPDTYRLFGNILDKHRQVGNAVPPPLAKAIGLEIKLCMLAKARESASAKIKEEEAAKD

SMILES | inhibition (reported as % activation of signal)
CCCCCCc1cc2cc(-c3nnc(-c4ccccc4)o3)c(=O)oc2cc1O | 88.6% (active)
CC(C)(C)NC(=O)CN(Cc1cccs1)C(=O)CNS(=O)(=O)c1ccccc1 | -3.38% (inactive)
O=C(COC(=O)CCC(=O)c1cccs1)NCc1ccco1 | 72.8% (active)
COc1ccc(/C=C2\SC(=N)N(c3ccc(F)cc3)C2=O)cc1 | 59% (active)
COc1ccc(C(=O)OCC(=O)NCCCc2ccccc2)cc1OC | 0.32% (inactive)
Cc1cccc(NC(=S)N(CCN(C)C)C(C)c2ccco2)c1 (configuration not stated) | -0.09% (inactive)
CN(C(=O)COC(=O)Cc1ccccc1[N+](=O)[O-])C1CCS(=O)(=O)C1 (configuration not stated) | 2.42% (inactive)
CCc1c(C)c2c(C)[nH]nc2oc1=O | -3.15% (inactive)
CC(=O)Nc1ccc(NC(=O)C2CCCN2S(=O)(=O)c2cccc(C(F)(F)F)c2)cc1 (configuration not stated) | -0.75% (inactive)
O=S(=O)(Nc1nccs1)c1ccc2c(c1)OCCO2 | 0.9% (inactive)
COCCNC(=O)C1(C)CCCN(Cc2cccc(F)c2)C1 (configuration not stated) | -1.11% (inactive)
Cc1cc(N2CCCC2)ccc1NC(=O)COc1ccc(Cl)cc1 | 59.6% (active)
CCOC(=O)C1=CCC(c2ccc(F)cc2)N(S(=O)(=O)c2ccc(C)cc2)C1 (configuration not stated) | 6.68% (inactive)
Cc1cccc(C(=O)N2CCC(c3nc4ccccc4s3)CC2)c1 | -3.99% (inactive)
Cc1ccc(CN2CC(N3CCC(Cc4ccccc4)CC3)CS2(=O)=O)cc1 (configuration not stated) | -0.65% (inactive)
N#Cc1c(N2CCCCC2)nc(N)c2c(N)nc(SCC(=O)O)cc12 | 52.1% (active)
NC(=O)COc1ccc(NC(=O)c2ccccc2-c2ccccc2)cc1 | 1.27% (inactive)
CN(C(=O)CC1C(=O)NCCN1Cc1ccc(F)cc1Cl)C1CCCCC1 (configuration not stated) | -5.76% (inactive)
FC(F)(F)c1ccc(-c2cccc3c2C2CC3CCN2Cc2ccccc2)cc1 (configuration not stated) | 5.02% (inactive)
C/C(=N\NC(=O)CCn1nc(C)cc1C)C(C)(C)C | -0.8% (inactive)
Nc1ccc2nc3c(=O)[nH]c(=S)[nH]c3nc2c1 | 129% (active)
CC/C=C/C(=O)N1CC2(CC(c3cccc(NC(=O)CC)c3)=NO2)C[C@H]1C(N)=O (some centres not stated) | 5.63% (inactive)

SMILES | inhibition (reported as % activation of signal)
NC(=O)CCC(NS(=O)(=O)c1ccc(Cl)cc1)C(=O)NCc1ccccc1Cl (configuration not stated) | 4.11% (inactive)
CCC(C)Cn1c(O)cc2nn(-c3nc4ccccc4s3)c(=O)c-2c1C (configuration not stated) | 52.2% (active)
C[C@H]1CN([C@@H](C)CO)C(=O)CCCn2cc(nn2)CO[C@@H]1CN(C)S(=O)(=O)c1ccccc1C#N | 8.79% (inactive)
Cc1cc(C)c2cc(C#N)c(N3CCNCC3)nc2c1 | 6.52% (inactive)
CCc1ccc(OC2(C)CCN(CCOc3ccc(C)cc3)C2)cc1 (configuration not stated) | 1.94% (inactive)
CN(C(=O)COC(=O)c1cc(-c2ccco2)nc2ccccc12)C1CCS(=O)(=O)C1 (configuration not stated) | 92.3% (active)
COc1ccc(S(=O)(=O)N2CCCCC2c2cc(C(=O)NCc3ccc(F)cc3)no2)cc1 (configuration not stated) | 6.18% (inactive)
CC1CCCCC1NC(=O)c1cc(=O)[nH]c2ccccc12 (configuration not stated) | 3.02% (inactive)
CN(CCOc1ccccc1)C(=O)c1cc(-c2ccco2)nc2ccccc12 | 72.3% (active)
O=C(COC(=O)c1cccc(Br)c1)Nc1cccc2c1C(=O)c1ccccc1C2=O | 51% (active)
CC(C)C(NC(=O)c1c(F)cccc1F)C(=O)NCc1ccncc1 (configuration not stated) | 1.21% (inactive)
COc1ccc(NC(=O)CCCC(=O)c2ccccc2)cc1 | 0.13% (inactive)
COc1cc(CC(=O)N2CCC(n3nccc3NC(=O)C3CC3)CC2)cc(OC)c1OC | 0.88% (inactive)
CCCCc1nc2cc(C(=O)N3CCCCC3CCO)ccc2o1 (configuration not stated) | 0.96% (inactive)
COc1cc(F)ccc1-c1cc(C(=O)NCC2CCCCC2)[nH]n1 | -0.63% (inactive)
COc1ccccc1NC(=O)C(CC(=O)O)Cc1cc(C)cc(C)c1 (configuration not stated) | 7.02% (inactive)
O=C(CO/N=C/c1ccccc1O)NNC(=O)c1ccccc1Cl | -2.54% (inactive)
COc1cccc(NC(=O)CN(C)C(=O)c2cc(C3CC3)nn2-c2ccccc2)c1 | -5.25% (inactive)
Cc1ccc2cc(C)c(N3CCC(C)CC3)nc2c1 | 80.8% (active)
COc1cc(NC(=O)CCNC(=O)Cn2ccc3ccccc3c2=O)cc(OC)c1OC | -1.53% (inactive)
Nc1nc(NCc2ccccc2)n(-c2ccccc2)n1 | -0.22% (inactive)
O=C(NCCN1C(=O)S/C(=C\c2cccnc2)C1=O)c1cccc(OC(F)F)c1 | -3.23% (inactive)

SMILES | inhibition (reported as % activation of signal)
COc1cc(C)c(C(C)C)cc1S(=O)(=O)n1ccnc1 | 27.6% (inactive)
COc1ccc(Cn2cccc(NC(=O)Nc3ccc(C#N)cc3)c2=O)cc1 | 3.12% (inactive)
COc1ccc(NC(=O)CC2C(=O)NC3CCCCC3N2C(=O)c2ccc(F)cc2)cc1 (configuration not stated) | 4.5% (inactive)
Cc1ccc(-c2nn(-c3ccccc3)cc2/C=C2\SC(=S)N(CCCCCC(=O)O)C2=O)o1 | 87.9% (active)
C=CCn1c(=NC(=O)c2cccs2)sc2cc(NC(C)=O)ccc21 | 27% (inactive)
CCCCNc1c(-c2cccc(Sc3ccc(OC)cc3)c2)nc2ccccn12 | -24.9% (inactive)
COc1ccc(NC(=O)CCC(=O)Nc2cc(OC)c(NC(=O)c3ccco3)cc2OC)c(OC)c1 | -1.01% (inactive)
CCOC(=O)C1(Cc2ccc(Cl)cc2)CCN(C(=O)C2=NNC(=O)CC2)CC1 | -1.13% (inactive)
COc1cc2c(cc1O)C(SC)=NC(C)(C)C2 | 0.55% (inactive)
COc1ccc(CCNC(=O)CC2SC(=Nc3cc(C)cc(C)c3)NC2=O)cc1OC (configuration not stated) | 1.89% (inactive)
Cc1ccc(SCC(=O)NC(=O)NCc2ccco2)c(C)c1 | 48.3% (inactive)
CC(=O)N1CCN(C(=O)c2cc(-c3ccc(C)o3)nc3ccccc23)CC1 | 1.05% (inactive)
O=C(Nc1ccnn1C1CCN(Cc2cccc(OCCO)c2)CC1)C1CCCC1 | -0.78% (inactive)
Nc1cc2c(cc1Br)-c1ccc(F)cc1C2=O | 71.6% (active)
Cc1ccc(OCc2nnc(SC3CCc4ccccc4C3=O)n2C)cc1 (configuration not stated) | -0.48% (inactive)
O=C(CCC1CCCC1)N=C1SC2CS(=O)(=O)CC2N1Cc1ccccc1 (configuration not stated) | 14.4% (inactive)
CC(C)(C)OC(=O)C[C@@H]1C/C=C\C[C@@H](CC(=O)N[C@@H](CO)Cc2ccccc2)C(=O)N2CCC[C@H]2COC1=O | 1.28% (inactive)
COc1ccc(NC(=O)Cn2c(-c3ccc(OC)cc3)cn(-c3ccc(C)cc3)c2=O)cc1 | -10.9% (inactive)
COc1cccc(CC2(CO)CCCN(Cc3ccc(OC(F)F)cc3)C2)c1 (configuration not stated) | 1.47% (inactive)
O=C(CCc1n[nH]c(=O)[nH]c1=O)N/N=C/c1ccc(Br)o1 | 5.93% (inactive)
O=C1NCC(Nc2ccccc2)C(=O)N1 (configuration not stated) | 0.4% (inactive)
O=C(NNC(=O)c1ccc(Cl)nc1)c1ccc(Br)cc1 | 5.15% (inactive)

SMILES | inhibition (reported as % activation of signal)
CCN1CC=C2C(C#N)=C(N)C(C#N)(C#N)[C@H](c3ccoc3)[C@H]2C1 | 0.41% (inactive)
O=C(Nc1ccccc1)c1cc2ccccc2[nH]1 | -1.95% (inactive)
CCOc1cc(NC(=S)NCc2ccco2)c(OCC)cc1NC(=O)c1ccco1 | -8.9% (inactive)
COc1cc(/C=N/N=C(\N)c2nonc2N)cc(OC)c1OC | -0.45% (inactive)
COc1cccc(C=CC(=O)C=CC=Cc2ccccc2)c1 | 13.2% (inactive)
CCCNC(=O)C1(C)CCN1C(=O)Cc1ccc(-c2ccccc2)cc1 (configuration not stated) | -1.26% (inactive)
Cc1ccc(C(=O)NNC(=O)c2cc3cc4ccccc4nc3s2)cc1 | 54.4% (active)
CN(C)/C=C(/C(=O)c1ccccc1)S(=O)(=O)c1ccc(Cl)cc1 | -1.72% (inactive)
C=C1c2c(Cl)ccc(O)c2C(O)=C2C(=O)[C@]3(O)C(O)=C(C(N)=O)C(=O)[C@@H](N(C)C)[C@@H]3[C@@H](O)C12 (some centres not stated) | 94.6% (active)
COc1ccc(Cc2cc(-c3ccc(F)cc3)n[nH]c2=O)cc1 | -1.27% (inactive)
Cc1cc2nc(-c3ccco3)c(Cc3cccc(F)c3)n2c(C)c1Br | 56.4% (active)
Cc1ccc(N2C(=O)CC(Nc3cccc4ccccc34)C2=O)cc1 (configuration not stated) | -1.89% (inactive)
CC1CN(C(=O)c2cccc(NS(=O)(=O)c3ccc(Br)cc3)c2)CC(C)O1 (configuration not stated) | 6.97% (inactive)
O=C(NNC1=NCCC1)c1cccc(S(=O)(=O)N2CCCCC2)c1 | 2.1% (inactive)
CC(=O)Nc1cccc(C(=O)OCC(=O)Nc2nnc(-c3ccccc3)o2)c1 | 1.02% (inactive)
C=C(C)C(=O)Nc1cccc(C2=NOC3(C2)C[C@H](C(N)=O)N(C(=O)C(c2ccccc2)c2ccccc2)C3)c1 (some centres not stated) | 98.1% (active)
COc1ccccc1C(=O)Nc1ccc(OCC(=O)N2CCCCC2)cc1 | 5.57% (inactive)
O=C(CCC(=O)N1CCCC1)Nc1ccc([N+](=O)[O-])cc1 | 0.7% (inactive)
COC(=O)C(NC(C)=O)(Nc1nc2c(s1)CCCC2)C(F)(F)F (configuration not stated) | 0.31% (inactive)
CCOC(=O)c1cccc(NC(=O)C2CCCN(S(=O)(=O)c3cnc[nH]3)C2)c1 (configuration not stated) | 76.5% (active)
Cc1cccc(-c2cnc(C(O)c3cc(C)cc(C)c3)[nH]2)c1 (configuration not stated) | 4.05% (inactive)
